In the library only some 1.4% were active in any assay of this set; here they are far more common.
TSHR antagonist = human thyrotropin receptor antagonism | TSHR-expressing cells, TSH-stimulated cAMP HTRF, 2 h; stronger effect = lower value | activity change, negative = inhibition, % at 11.5 µM | hit rate 0.2% among 330,000 | AID 504810;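 active = activity change below a set negative limit, meaning inhibition stronger than a set level, cut at about -70% in these data; inconclusive = activity change between two set negative limits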
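Competitive HTRF cAMP read-out (cryptate anti-cAMP antibody, cAMP-d2; 30 min, room temperature) in freshly harvested TSHR cells. Compounds added before TSH at EC80 (4nM final), followed by 2 hours' incubation at 37 deg C.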
BRCA1 expr act = BRCA1 expression activation; MCF7-BRCA1-FFLuc reporter, luminescence, 48 h; response scale: scaled: vehicle 0%, 10 µM genistein 100%; Potency, µM (highest dose often 46.1 µM), usual class: activators; hit rate 1.1% among 380,000; AID 624202; also: nearly all actives have a fitted effect of over 80% in size
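MCF7-BRCA1-FFLuc, 2000 cells/well; 2 h attach, 37 °C/5% CO2; compound 48 h; luciferase substrate 15 min; luminescence end-point. Norm. to genistein 10 microM max activation and DMSO; concentration-response curves fitted.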
N370S GC = N370S glucocerebrosidase modulation, Gaucher chaperone candidate; P04062; N370S GC spleen homogenate, 4MU-glucoside fluorescence; Potency, µM (titrated, usually from 59.4 µM), usual class: inhibitors; hit rate 0.092% among 330,000; AID 2101
p53 reactivator = mutant p53 re-activation in reporter cells. AID 504706. hit rate 0.063% among 320,000. H1299 p53-A138V BP100-luciferase reporter, luminescence, 24 h. Potency, µM (titrated, usually from 92.2 µM), most hits filed as activators; also: nearly all actives have a fitted effect of over 45% in size
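p53-null H1299 cells stably carrying temperature-sensitive p53-A138V and a BP100-luciferase reporter were pinned with compounds (4-point, 1:5 series) and held 24 hrs at 37 deg C. Luminescence was read 10 min after detection reagent.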
TCR activator = T cell receptor activation. primary human leukocytes, anti-CD3, IL-2 HTRF, 48 h. Potency, µM (top dose mostly 9.22 µM), usual class: activators. 330,000 tested, under 10 active
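HTRF read-out of IL-2 secretion: europium cryptate donor excited at 320nm, d2 acceptor emission at 665nm. Cells were primary human leukocytes incubated 48 hr with compounds and a-CD3 beads, supplying TCR signal only.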
GLS inh = blocks human kidney-isoform glutaminase activity. O94925. Potency, µM (titrated, usually from 45.5 µM), hits mostly inhibitors. AID 624170. hit rate 0.21% among 410,000. GLS enzymatic activity, qHTS titration
Target sequence (O94925 whole entry, looked up, canonical isoform): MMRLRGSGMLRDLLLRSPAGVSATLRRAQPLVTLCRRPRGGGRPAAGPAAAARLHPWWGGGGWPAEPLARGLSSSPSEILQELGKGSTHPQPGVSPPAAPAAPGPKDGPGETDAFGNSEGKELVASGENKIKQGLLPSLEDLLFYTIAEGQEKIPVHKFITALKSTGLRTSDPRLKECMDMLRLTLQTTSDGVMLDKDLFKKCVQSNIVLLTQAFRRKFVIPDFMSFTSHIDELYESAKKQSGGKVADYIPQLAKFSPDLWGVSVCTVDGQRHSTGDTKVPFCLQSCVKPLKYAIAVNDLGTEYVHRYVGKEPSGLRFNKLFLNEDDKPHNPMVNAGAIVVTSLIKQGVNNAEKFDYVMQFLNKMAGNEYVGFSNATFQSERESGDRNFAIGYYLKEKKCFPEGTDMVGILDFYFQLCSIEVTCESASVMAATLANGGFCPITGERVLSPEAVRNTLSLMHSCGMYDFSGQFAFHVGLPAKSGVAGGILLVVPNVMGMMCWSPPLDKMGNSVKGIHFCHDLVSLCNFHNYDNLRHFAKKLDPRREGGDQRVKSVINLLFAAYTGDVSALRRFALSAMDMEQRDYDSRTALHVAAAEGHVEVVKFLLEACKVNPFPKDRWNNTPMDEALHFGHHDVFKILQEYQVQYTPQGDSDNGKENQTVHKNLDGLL
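Glutamate formation by hKGA was monitored fluorometrically using coupled glutamate oxidase, HRP and Amplex Red. Substrate was added as 1 mM L-glutamine solution; incubation was 30 min at RT after an initial read.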
GLS confirm = confirmation of human glutaminase inhibitors | AID 624261 | shares compounds with GLS inh | Potency, µM (titrated, usually from 46.1 µM), usual class: inhibitors | 35 tested, under 10 active | biochemical glutaminase enzyme inhibition assay; calls by dose curve
GLS HRP counter = coupled enzyme interference in glutaminase inhibitor counterscreen; AID 624262; HRP/glutamate oxidase coupled Amplex Red fluorescence counterscreen; activity change, negative = inhibition, % at 46.1 µM; shares compounds with GLS inh; 35 tested, under 10 active
GLS HEK tox = reduces HEK-293 viability in glutaminase inhibitor counter-screen. shares compounds with GLS inh. HEK-293 viability, CellTiter-Glo luminescence, 24 h. activity change, negative = cytotoxicity, % at 46.1 µM. 35 tested, under 10 active. AID 624264
A number is an active result; . = inactive; ? = inconclusive; / = no result shown. Unless noted, calls follow the shape of the dose curve; as a rule, active = well fitted curve in the direction sought with a large enough effect; inconclusive = small, poorly fitted or top-dose-only effect, or another doubt; inactive = no such curve, though single readings can be large; an effect the other way counts as inactive or inconclusive.

SMILES	TSHR antagonist	BRCA1 expr act	N370S GC	p53 reactivator	TCR activator	GLS inh	GLS confirm	GLS HRP counter	GLS HEK tox
Cc1cccc(N2CCN(C(=O)C3CCCN(S(=O)(=O)c4ccc(Br)s4)C3)CC2)c1C (stereo not drawn)	/	/	/	/	/	.	/	/	/
Cc1ccc(S(=O)(=O)Nc2ccc(O)c3ccccc23)c(C)c1	.	.	.	.	.	7.94µM	?	.	.
Cc1ccc(S(=O)(=O)Nc2cc(C)c(O)c(Sc3n[nH]c(C)n3)c2)cc1	.	.	.	.	.	10µM	?	?	.
O=C(Nc1ccc2oc(-c3cccnc3)nc2c1)c1ccc(-c2ccccc2)o1	/	/	/	/	/	.	/	/	/
CN(C(=O)c1ccco1)c1nnc(-c2ccc(F)cc2)s1	.	.	.	?	.	.	/	/	/
Cc1ccc(C(=O)NCC(=O)N(C)Cc2cccc(F)c2)s1	.	.	.	.	.	.	/	/	/
O=C(CNC(=O)C1CCCCC1)OCC(=O)c1ccc(-c2ccccc2)cc1	/	.	/	/	/	/	/	/	/
O/N=C/c1ccc(OCc2ccccc2)c(Br)c1	.	?	.	?	.	.	/	/	/
Cc1oc2c(cc(NS(=O)(=O)c3ccc(Cl)cc3)c3ccccc32)c1C(=O)O	.	.	.	.	.	15.8µM	?	.	.
